By viability is commonly meant a read-out of living cells in per cent, often relative to untreated cells. A word on the inhibition: it is the drop in the measured response relative to a control, in per cent.

Molecules are shown by their SMILES. Inconclusive results are not listed. The source made the active and inactive calls.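 How the source made its calls, unless noted: active means viability at or below 10% of carrier control in both of two separate runs; inconclusive means viability at or below 10% in only one of the two runs; inactive means the rest.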

We go through five molecules from PubChem BioAssay.

A short description of assay [1]: Her2 expression decrease, cell viability multiplex – SKBR3 breast tumor cells, AlphaScreen, ATP viability, primary screen (AID 461;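 active means Her2 level under about 52% in both replicate screens, with viability over 70% of control, limit read from the data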;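 on Her2 level: lower value means less Her2 protein in the cells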;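 on viability: percent of carrier control wells set as 100% viability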). The note with it: SKBR3 Her2 protein level, 18-24 h, measured here: SKBR3 viability, ATP luminescence, at 10 µM. In general terms: Alpha assays give light when donor and acceptor beads are brought close together.
For assay [2], the target named is Receptor tyrosine-protein kinase erbB-2 (Homo sapiens) (UniProt P04626). The description is as above. The settings on record: 18-24 h, at 10 µM, stronger effect = lower value.
Assay [3] in a line: reduced viability of SK-BR-3 breast cancer cells – cell-based, 24 h, human, pilot screen (AID 572).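 Further: compound exposure lasted between 18 and 24 h rather than exactly 24 h; 100% = carrier-treated control wells.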 The settings on record: SK-BR-3 viability, CellTiter-Glo luminescence, at 10 µM, stronger effect = lower value. (In general: In ATP-based viability assays light output follows the ATP content of the culture.)
A short description of assay [4]: HUVEC growth inhibition – cell-based, human, primary screen (AID 575;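 active means viability at or below 30% in both replicate assays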;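 further: 100% = median of untreated cell wells with 0.1% DMSO on each plate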). The note with it: HUVEC proliferation, CellTiter-Glo luminescence, 72 h; at 10 µM; stronger effect = lower value.
Assay [5] can be described thus: H69AR cell proliferation blockers – human, duplicate replicates, primary screen (AID 580;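 active means viability at or under a set limit in both replicates, limit being median viability minus 3 SD, cut at about 48% in these data, passing the limit was not always enough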;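 further: 100% = mean luminescence of untreated wells and 0% = no signal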). The settings on record: H69AR lung tumor cells viability, ATP luminescence, 72 h; at 10 µM; stronger effect = lower value.
A short description of assay [6]: MRP1 drug-resistance reversers in H69AR cells – cell-based, doxorubicin co-treatment, pilot screen (AID 601;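 active means viability loss from added drug above about 55%, and viability with drug at most 40%, in both replicates, limit read from the data, passing the limit was not always enough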). The settings on record: CellTiter-Glo, 72 h, at 10 µM; for differential viability (reversal): stronger effect = higher value.
Assay [7] can be described thus: yeast transport mutant growth inhibition pilot in 384-well plates, post-Golgi transport modulator project (AID 636; in the data active means inhibition above about 31%). The note with it: absorbance 615 nm, about 18 h, stronger effect = higher value.
Assay [8] can be described thus: growth suppression of yeast trafficking mutant, preliminary HTS, modulators of trafficking downstream of Golgi apparatus project, 1536-format plate, OD 615 nm (AID 637; in the data active means inhibition above about 30%). The settings on record: yeast transport mutant growth, absorbance 615 nm, 18 h; stronger effect = higher value.
Assay [9] in a line: S. cerevisiae growth inhibition in permissive medium (OD615), pilot counter-assay for S. cerevisiae lifespan shortening project, permissive growth control (AID 705;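 active means growth inhibition above 25% in both replicates, a cutoff set 3 SD above the mean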). The settings on record: OD615, 24 h, at 10 µM, stronger effect = higher value.
Assay [10] can be described thus: S. cerevisiae growth inhibition in restrictive medium, OD615, pilot screen, restrictive growth control, yeast lifespan reduction project (AID 706;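 active means growth inhibition above a set limit, 3 SD over mean compound inhibition, in both replicates, cut at about 43% in these data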;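 further: modified DeaD lifespan yeast strain shifted to restrictive glucose medium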). The note with it: OD615, 48 h, at 10 µM, stronger effect = higher value.
A short description of assay [11]: doxorubicin toxicity protection in MRP-1 cells – H69AR cells, CellTiter-Glo, duplicate, MRP-1 activator project, pilot screen (AID 807;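 active means viability increase at or above a cutoff of the median across tested compounds plus 3 SD, cut at about 8.5% in these data, passing the limit was not always enough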;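 further: compound pretreatment 18-22 h then 72 h combined with doxorubicin; 0% = doxorubicin alone and 100% = vehicle without doxorubicin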). The note with it: H69AR viability with doxorubicin, CellTiter-Glo luminescence; at 10 µM; stronger effect = higher value.
Assay [12] can be described thus: viability of HCT116 without oncogenic beta-catenin – human colon tumor cells, pilot screen (AID 823;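 active means cell viability at or below a set limit in both duplicate runs, the limit being the all-compound median minus 4 SD, cut at about 23% in these data, passing the limit was not always enough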;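 further: 0% = wells killed by 20 µM Hyamine and 100% = untreated DMSO cell wells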). The note with it: HCT116 beta-catenin knockout viability, CellTiter-Glo, 60 h; at 10 µM; stronger effect = lower value.
Assay [13] can be described thus: viability of PTEN-null HCT116 cells – cell-based, HCT116 clonal line, CellTiter-Glo, pilot screen (AID 824;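 active means viability at or below 27.92% in each of two runs, the all-compound median minus 4 SD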;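 further: 0% = 20 µM Hyamine control and 100% = vehicle cell control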). The note with it: HCT116 PTEN-deleted viability, 60 h, at 10 µM, stronger effect = lower value.
The nature of assay [14]: RAM pathway blockade in budding yeast – dse1pr::URA3 reporter, 5-FOA selection, pilot screen (AID 869;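 active means inhibition over a set limit, the all-compound mean plus 3 SD, in both replicate runs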;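 further: 0% = DMSO wells with no growth and 100% = 10 µM 1-NA-PP1 with full growth; RAM network block rescues cells from 5-FOA so hits raise OD615 growth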). The note with it: S. cerevisiae dse1pr::URA3 5-FOA growth, OD615, 2 d; at 10 µM; stronger effect = higher value; strain carries analog-sensitive mutant Cbk1 kinase.
The nature of assay [15]: RAM signaling pathway blockade in yeast – S. cerevisiae, Pdr1DBD-CYC8 efflux-inhibited sensitized strain, primary screen (AID 1298;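 active means RAM network inhibition above 8.4% in each of two replicates, 3 SD over the compound average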;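 further: 0% = DMSO untreated cells without growth and 100% = 10 µM 1-NA-PP1 full growth; higher means more yeast growth rescued from 5-FOA killing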). The note with it: S. cerevisiae cbk1-as DSE1-URA3 strain, 5-FOA growth OD615, 2 d; at 50 µM; stronger effect = higher value.
Where [16] appears, read: H69AR cells + 2 uM doxorubicin, measured here: viability with 2 uM doxorubicin, stronger effect = lower value.
The mark [17] stands for this setting: H69AR cells, compound alone cytotoxicity.

Chain of Receptor tyrosine-protein kinase erbB-2 (Homo sapiens) (P04626 whole entry, looked up): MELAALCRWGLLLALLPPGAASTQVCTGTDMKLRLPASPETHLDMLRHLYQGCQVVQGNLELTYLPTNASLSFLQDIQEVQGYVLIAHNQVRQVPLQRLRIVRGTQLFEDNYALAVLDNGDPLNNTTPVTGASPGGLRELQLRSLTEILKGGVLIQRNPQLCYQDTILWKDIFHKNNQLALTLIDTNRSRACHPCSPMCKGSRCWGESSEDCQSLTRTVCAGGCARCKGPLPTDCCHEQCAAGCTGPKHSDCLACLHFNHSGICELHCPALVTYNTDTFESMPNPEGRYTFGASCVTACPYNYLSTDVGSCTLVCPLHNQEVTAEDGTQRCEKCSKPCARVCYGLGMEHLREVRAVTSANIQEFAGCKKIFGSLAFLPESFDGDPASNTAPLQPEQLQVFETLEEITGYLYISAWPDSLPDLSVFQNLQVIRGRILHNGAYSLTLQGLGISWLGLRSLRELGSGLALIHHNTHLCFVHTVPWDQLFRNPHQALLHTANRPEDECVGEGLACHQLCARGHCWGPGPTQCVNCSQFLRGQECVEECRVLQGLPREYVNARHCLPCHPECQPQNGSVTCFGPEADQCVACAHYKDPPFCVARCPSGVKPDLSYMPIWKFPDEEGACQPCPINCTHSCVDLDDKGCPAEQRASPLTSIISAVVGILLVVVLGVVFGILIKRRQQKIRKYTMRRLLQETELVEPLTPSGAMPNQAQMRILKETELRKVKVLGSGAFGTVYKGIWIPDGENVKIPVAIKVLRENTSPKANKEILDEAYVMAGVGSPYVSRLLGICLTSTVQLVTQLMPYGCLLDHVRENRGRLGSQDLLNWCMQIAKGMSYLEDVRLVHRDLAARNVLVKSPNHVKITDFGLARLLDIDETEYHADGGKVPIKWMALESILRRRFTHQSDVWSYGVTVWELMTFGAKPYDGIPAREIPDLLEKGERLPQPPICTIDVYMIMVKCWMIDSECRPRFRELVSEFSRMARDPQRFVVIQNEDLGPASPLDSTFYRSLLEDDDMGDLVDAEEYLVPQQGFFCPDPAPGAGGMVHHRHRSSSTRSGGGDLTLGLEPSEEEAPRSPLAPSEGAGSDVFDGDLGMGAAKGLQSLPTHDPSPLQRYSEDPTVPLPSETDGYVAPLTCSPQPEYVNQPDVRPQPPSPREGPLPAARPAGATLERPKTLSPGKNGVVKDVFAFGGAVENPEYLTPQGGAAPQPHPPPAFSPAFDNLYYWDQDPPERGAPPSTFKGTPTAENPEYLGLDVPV

For the molecule `Cc1cc(C)cc(N(CC(=O)Nc2cccc(C)n2)S(=O)(=O)c2c(C)noc2C)c1`, the viability in assay [1] was 88.5%; in assay [3], 88.5% (inactive); in assay [4], 92.3% (inactive); in assay [5], 85.6% (inactive); in assay [6] (setting [16]), 73.8%; in [6] (setting [17]) it was 85.6%. Moreover, the viability in [12] is 73.4% (inactive); in [13] it was 71.9% (inactive). The Her2 level in assay [2] was 97% (inactive). Also, in assay [6] (H69AR cells + 2 uM doxorubicin), the differential viability (reversal) was 11.8% (inactive). Besides, the inhibition in assay [7] was -0.64% (inactive); in assay [8] it was -2% (inactive); in assay [14] it was 0.94% (inactive). Moreover, the figures for the growth inhibition in [9] and in assay [10] were -12.3% (inactive) and -11.5% (inactive), respectively. In addition, in assay [11], the viability increase was -4.06% (inactive). Also, in assay [15], the RAM network inhibition is 5.69% (inactive).

With `Cc1ccc(C(=O)NC(Cc2c[nH]c3ccccc23)C(=O)O)o1` (stereo not given), the viability in [1] was 95.5%; in assay [3] it was 95.5% (inactive); in assay [4] it was 87.3% (inactive); in [5] it was 88.9% (inactive); in assay [6] (setting [16]), 87.1%; in assay [6] (setting [17]) it was 88.9%. Also, the viability in [12] is 96.2% (inactive); in assay [13] it was 96.4% (inactive). For the same molecule, the Her2 level in assay [2] was 130% (inactive). Besides, the differential viability (reversal) in [6] (H69AR cells + 2 uM doxorubicin) was 1.82% (inactive). Besides, the inhibition was 1.95% (inactive) in assay [7], -5% (inactive) in [8] and 1.82% (inactive) in assay [14]. The growth inhibition is 1.54% (inactive) in assay [9] and -2.65% (inactive) in assay [10]. In addition, in assay [11], the viability increase is -3.09% (inactive). The RAM network inhibition in assay [15] was 6.26% (inactive).

Turning to `CCCSCCCNC(=O)Cn1cc2c(n1)CCC(C)C2` (stereo not given), the viability is 99.5% in assay [1]; 99.5% (inactive) in assay [3]; 101% (inactive) in assay [4]; 98.8% (inactive) in assay [5]; 91% in [6] (setting [16]); 98.8% in assay [6] (setting [17]). The viability was 102% (inactive) in [12] and 95.7% (inactive) in [13]. The Her2 level in [2] was 106% (inactive). Besides, in [6] (H69AR cells + 2 uM doxorubicin), the differential viability (reversal) is 7.85% (inactive). In addition, the inhibition in assay [7] is 4.49% (inactive); in [8], -0.67% (inactive); in assay [14] it was 0.775% (inactive). Also, the growth inhibition in assay [9] was 3.59% (inactive); in assay [10] it was 1.5% (inactive). In assay [11], the viability increase was -0.9% (inactive). Besides, the RAM network inhibition in assay [15] was 1.33% (inactive).

Regarding `O=C1CC(c2ccccc2)CC(O)=C1C=NCCN1CCOCC1` (stereo not given), the viability is 96.5% in assay [1]; 96.5% (inactive) in [3]; 85.7% (inactive) in assay [4]; 102% (inactive) in assay [5]; 96.2% in assay [6] (setting [16]); 102% in assay [6] (setting [17]). The viability in assay [12] was 94.7% (inactive); in assay [13] it was 93.2% (inactive). The Her2 level in assay [2] is 85.5% (inactive). Moreover, in assay [6] (H69AR cells + 2 uM doxorubicin), the differential viability (reversal) was 5.44% (inactive). For the same molecule, the inhibition was -7.97% (inactive) in assay [7], -1.48% (inactive) in assay [8] and 1.16% (inactive) in assay [14]. In addition, the values for the growth inhibition in [9] and in assay [10] were -4.59% (inactive) and 9.74% (inactive), respectively. Also, the viability increase in assay [11] was 0.42% (inactive). Besides, the RAM network inhibition in [15] was -0.52% (inactive).

For the molecule `COc1ccc(S(=O)(=O)N2Cc3ccccc3CC2C(=O)Nc2ccc(O)cc2)cc1OC` (stereo not given), the viability in [1] was 91%; in assay [3], 91% (inactive); in assay [4] it was 76.3% (inactive); in assay [5], 77.4% (inactive); in assay [6] (setting [16]), 76.2%; in assay [6] (setting [17]), 77.4%. The results for the viability in assay [12] and in assay [13] were 96.6% (inactive) and 87.5% (inactive), respectively. Moreover, the Her2 level in assay [2] was 106% (inactive). Besides, in assay [6] (H69AR cells + 2 uM doxorubicin), the differential viability (reversal) was 1.23% (inactive). Moreover, the inhibition is -4.27% (inactive) in assay [7], -0.83% (inactive) in [8] and 1.39% (inactive) in assay [14]. Moreover, the growth inhibition in assay [9] is -18.6% (inactive); in assay [10], -18.4% (inactive). Further, in assay [11], the viability increase is -4.42% (inactive). In addition, the RAM network inhibition in assay [15] is 11.6% (inactive).
